Experimental data from PubChem BioAssay AID493168 (National Center for Advancing Translational Sciences (NCATS), 2011).
Inconclusive results are not listed. Values without a mark were called inactive. Activity calls are given as the source filed them. Calls follow the shape of the dose curve; as a rule, active = well fitted inhibition curve with a large enough effect; inconclusive = small, poorly fitted or top-dose-only effect, or effect the other way; inactive = flat fitted curve, though single readings scatter.

biological target: Ubiquitin carboxyl-terminal hydrolase 2 (Homo sapiens) (UniProt O75604); assay: Confirmation Assay for Inhibitors of Ubiquitin-specific Protease USP2a Using CHOP2 as the Reporter; details: USP2 core, Ub-CHOP2 coupled reporter fluorescence; series mostly up to 38.3 µM; activity change, negative = inhibition: at the top concentration; also: nearly all actives have a fitted effect of over 55% in size;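 as to activity change, negative = inhibition: plate controls were DMSO wells for no effect and full inhibition by NEM control for full effect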
Text: NIH Molecular Libraries Probe Centers Network [MLPCN] NIH Chemical Genomics Center [NCGC] MLSCN Grant: XO1-MH079852-01 PI Name: Nicholson, Ben. Progenra Inc, Malvern, PA NCGC Assay Overview: Homeostasis of cellular proteins is maintained through a combination of synthesis and degradation. The pathway that accounts for the majority of protein degradation is the ubiquitin-proteasomal pathway. Ubiquitin (Ub) is highly conserved in all cells and the generation of a multi-Ub chain typically targets proteins for degradation by the proteasome. However, ubiquitination is highly reversible and dynamic. Deubiquitination, the reverse process, is catalyzed through the action of enzymes referred to as isopeptidases or deubiquitinating enzymes (DUBs). This group of enzymes is collectively responsible for maintaining adequate pools of free ubiquitin and regulating the ubiquitination status of cellular proteins. The class of DUBs referred to as the ubiquitin-specific proteases (USP) family functions endoproteolytically to cleave Ub chains from a wide range of protein substrates. USP2a deubiquitinates fatty acid synthase (FASN) which has recently been identified as an emerging oncology target. To identify inhibitors of USP2a a cell-free assay was employed. […] The reporter enzyme chosen is an […] called CHOP2, which is activated when the Ub is cleaved by USP2. The free and now activated reporter can subsequently act on its reporter substrate. Thus, this coupled assay gives a fluorescent read-out at excitation/emission wavelengths of 485/531. The assay was developed by Progenra, Inc. and has been licensed for sale by LifeSensors, Inc. as Ub-CHOP2-Reporter-Kit (#PR1101).
NCGC Assay Protocol Summary: The assay buffer, prepared fresh at the day of the assay, contains 20mM Tris-HCl pH 8.0, 2mM CaCl2, 2mM beta-Mercaptoethanol, 0.05% CHAPS. 3ul of 20nM (10nM final) USP2 core, which is stored on ice, is dispensed into a medium-binding black solid Kalypsys 1,536 well plate using the Kalypsys dispenser. The assay plate is then pinned with 23nL compound with the Kalypsys pintool in columns 5-48. The controls are pinned as follows: column 1 two-fold dilutions of 2M NEM in duplicate; column 2 2M NEM (final concentration 38.2mM); column 3&4 DMSO. The assay plate is incubated at RT for 30min. Subsequently, 1.5uL of 100nM (25nM final) Ub-CHOP2 and 1.5uL of 100nM (25nM final) Reporter Substrate (both stored on ice and protected from light) were dispensed into the plate using the Kalypsys dispenser. Plates were read after 60min RT incubation on a ViewLux (Perkin Elmer) plate reader using the following wavelengths Ex 485nm /Em 531nm. Data were normalized to the to AC100 inhibition (NEM). Concentration-response curves were fitted to the normalized data and the concentration-response curves were then classified based on curve quality (r2), response magnitude and degree of measured activity. The time zero reading was used to flag fluorescence artifacts. Keywords: ubiquitination, deubiquitination, proteases, profluorescent, MLSMR, MLPCN, NIH Roadmap, qHTS, NCGC
Potency is read from the fitted curve at half-maximal effect.

Chain of Ubiquitin carboxyl-terminal hydrolase 2 (Homo sapiens) (O75604 whole entry, looked up): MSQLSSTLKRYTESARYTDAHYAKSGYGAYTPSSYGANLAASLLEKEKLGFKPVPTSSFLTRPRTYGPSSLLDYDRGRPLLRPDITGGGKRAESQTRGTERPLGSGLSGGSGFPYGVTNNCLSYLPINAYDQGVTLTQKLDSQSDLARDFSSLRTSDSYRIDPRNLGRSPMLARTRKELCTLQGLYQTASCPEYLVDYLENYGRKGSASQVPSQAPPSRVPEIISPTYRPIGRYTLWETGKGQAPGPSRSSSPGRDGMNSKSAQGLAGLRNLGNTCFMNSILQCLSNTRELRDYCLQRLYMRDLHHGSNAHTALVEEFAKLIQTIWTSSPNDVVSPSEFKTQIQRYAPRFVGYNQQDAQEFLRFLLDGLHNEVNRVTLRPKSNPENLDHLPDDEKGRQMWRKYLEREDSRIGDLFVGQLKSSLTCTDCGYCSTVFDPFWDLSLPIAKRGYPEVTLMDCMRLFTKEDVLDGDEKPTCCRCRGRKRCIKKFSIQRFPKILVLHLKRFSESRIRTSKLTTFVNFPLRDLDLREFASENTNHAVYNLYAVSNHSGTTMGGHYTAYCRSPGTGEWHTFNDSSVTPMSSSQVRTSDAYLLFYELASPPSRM

Going from `COc1ccc2nc(C)cc(SCC(=O)N/N=C/c3c(OC)ccc4ccccc34)c2c1` to `COc1ccc(OCC(=O)Nc2ccccc2OC)cc1`, the “activity change, negative = inhibition” value rises from -0.136% to 7.41%.

First: COc1ccc(NC(=O)CN(Cc2ccccc2)S(C)(=O)=O)cc1
Second: COc1ccc(N(C(=O)C(C)C)S(=O)(=O)c2ccc(Cl)cc2)cc1
The “activity change, negative = inhibition” value of the first is higher: 4.08% for the first, 0.439% for the second.

Going from `CCOC(=O)N1CCN(S(=O)(=O)c2ccc(C)cc2)C1c1ccc(OC)cc1` (stereo not given) to `Cc1ccc(S(=O)(=O)Nc2ccc(N3CCOCC3)cc2)cc1`, the “activity change, negative = inhibition” value rises from -1.44% to -0.804%.

Going from `O=C(CN1CCC(O)CC1)N1c2ccccc2C=Cc2ccccc21` to `CC1=CC(C)(C)N(C(=O)c2ccccc2)c2ccccc21`, the “activity change, negative = inhibition” value rises from -6.07% to -0.389%.

Compared with `Cc1[nH]c2ccccc2c1C(c1ccccn1)c1c(C)[nH]c2ccccc12`, `COC(=O)c1[nH]c(=O)c2ccccc2c1OCc1ccccc1` is lower in “activity change, negative = inhibition” value: -0.144% for the first, -3.77% for the second.

First: O=C(N/C(=C/c1cccnc1)C(=O)N1CCOCC1)c1ccco1
Second: Cc1ccc(C(=O)N/C(=C/c2ccco2)C(=O)Nc2cccc(C(=O)O)c2)cc1
The “activity change, negative = inhibition” value of the first is higher: 4.27% for the first, -4.3% for the second.

Compared with `C/C(CC(=O)N1CCCC1)=N\NC(=O)c1cc2ccccc2cc1O`, `CCOC(=O)N1CCN(CC(=O)n2c(C)c(C)c3ccccc32)CC1` is lower in “activity change, negative = inhibition” value: 4.2% for the first, -2.29% for the second.

Going from `O=C1CC(Nc2ccc(N3CCOCC3)cc2)C(=O)N1c1cccc(C(F)(F)F)c1` (stereo not given) to `O=C(NN=Cc1ccc(N2CCOCC2)s1)c1ccc([N+](=O)[O-])cc1`, the “activity change, negative = inhibition” value falls from 0.199% to -0.992%.

Going from `COc1ccc(CN(Cc2cc3cc(C)ccc3[nH]c2=O)C(=O)N(C)C)cc1` to `COc1ccc2[nH]c(=O)c(CN(C)C(=O)C3CCCCC3)cc2c1`, the “activity change, negative = inhibition” value falls from 0.163% to -0.262%.

First: O=C(Nc1nnc(-c2ccco2)s1)C1CCCCC1
Second: Cc1ccc(Nc2nc(N)nc(CN3CCN(C(=O)c4ccco4)CC3)n2)cc1Cl
The “activity change, negative = inhibition” value of the first is higher: 0.407% for the first, -2.65% for the second.

Compared with `Cc1ccc(C(=O)c2coc3c2C(=O)C(=O)c2ccccc2-3)cc1`, `COc1ccc(C(=O)OCC(=O)c2c[nH]c3ccccc23)c(OC)c1` is higher in “activity change, negative = inhibition” value: -1.36% for the first, -0.191% for the second.

Going from `C=C(CCC(=O)c1ccccc1)C(=O)c1ccccc1` to `O=C(COC(=O)c1cccc(S(=O)(=O)N2CCc3ccccc32)c1)NC1CCS(=O)(=O)C1` (stereo not given), the “activity change, negative = inhibition” value rises from -11.2% to 2.24%.

First: O=C(Nc1ccc(S(=O)(=O)Nc2ncccn2)cc1)c1ccc(S(=O)(=O)N2CCCC2)cc1
Second: Cn1c(=O)c(C(=O)Nc2ncccc2O)c(O)c2ccccc21
The “activity change, negative = inhibition” value of the first is higher: -1.15% for the first, -17.2% for the second.

Going from `CCOc1ccc(CCn2c(-c3ccco3)nc3ccccc3c2=O)cc1OCC` to `COCCn1nnnc1CN(CCc1ccccc1)Cc1cc2ccc(C)cc2[nH]c1=O`, the “activity change, negative = inhibition” value falls from 2.36% to 0.728%.

Compared with `Cc1cccc(NC(=S)NCc2ccc3c(c2)cc(C)n3C)c1C`, `Cc1cc(=O)n2[nH]c(-c3sccc3-n3c(C)ccc3C)cc2n1` is lower in “activity change, negative = inhibition” value: -1.59% for the first, -6.92% for the second.

First: COc1ccc(C(=O)C[N+]2(C)CCOCC2)cc1
Second: COc1ccc(S(=O)(=O)NCCSCc2ccco2)cc1OC
The “activity change, negative = inhibition” value of the first is higher: 2.16% for the first, -14.5% for the second.

Compared with `O=c1oc2c(CN3CCCCC3)c(O)ccc2c2c1CCCCC2`, `c1ccc(Nc2c3c(nc4ncnn24)CCC3)cc1` is higher in “activity change, negative = inhibition” value: -1.38% for the first, 1.21% for the second.

Compared with `CCC(C)c1ccc(O)c(N)c1` (stereo not given), `Cc1ccc(C)c(OCC(=O)Nc2cc(NC(=O)COc3cc(C)ccc3C)cc(C(=O)O)c2)c1` is lower in “activity change, negative = inhibition” value: 6.58% for the first, -15.4% for the second.

With `C#CCOCCOCCOCCNc1nc(N2CCN(C(=O)CCCCCCCCCCNC(=O)[C@@H](CCC(=O)O)n3cc(CCCCCN)nn3)CC2)nc(N2CCN(C(=O)CCCCCCCCCCNC(=O)[C@H](CCCCN)n3cc(C[C@@H](C)CC)nn3)CC2)n1` the Potency was 5.21 µM (active).
In the case of `CCCCCCCCCCC[N+](C)(C)CC/C=C1/c2ccccc2Sc2ccc(Cl)cc21`, the Potency is reported as 9.27 µM (active).
`Nc1c(C(=O)NC2CC2)sc2nc3c(c(-c4ccco4)c12)CC/C3=C/c1ccco1` was tested, and the Potency was 7.36 µM (active).
With `CC(=O)c1ccc2c(c1)C1C=CCC1C(C(=O)O)N2` (stereo not given) the Potency was 11.7 µM (active).
